# Data reported in the supplement of paper PMC11417369.
# ± gives the standard deviation of the averaged measurements. The full ranking holds about 25,000 sequences; the median of “ln(normalized median fluorescence intensity)” is about 8.9, and the highest 2% start at about 10. The list comes from a sample in which the highest values are over-represented; it also holds similar and randomly drawn sequences.
# Tested on: PfAP2-LT AP2 domain (GST-tagged)
# Test: gcPBM binding intensity (ln(normalized median fluorescence intensity)); higher = stronger DNA binding
# Method in brief: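 GST-tagged P. falciparum DNA-binding domains, expressed in E. coli (about 25 μg on average), were applied for 1 h to an Agilent 4 × 180k array of primer-extended double-stranded 36-bp intergenic genomic probes plus negative controls. The binding buffer was 1× PBS with 1% milk, 0.2 mg/ml BSA, 0.5% salmon testes DNA and 0.03% Triton X-100. Bound protein was detected with Alexa488 anti-GST antibody and scanned at 488 nm. Binding intensity is the highest Masliner-normalised natural-log median intensity across replicate spots of either probe orientation.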
row,Sequence,gcPBM binding intensity (ln)
1,CGCATACACGGACACACACACACATATATATATATA [CACACA_site4520],10.23 ± 0.071
2,AATAGGATATGGTACATTTTTTGTATACTTTTTGTT [CACACA_negctrl_site1804],8.91 ± 0.47
3,TCTTTTTAACAAAAAAAAAAAAAAAAAAAAAAATTA [CACACA_negctrl_site1637],7.96 ± 0.43
4,AAGATAATTACGCACACACACACACGCCCACAACTA [CACACA_site7255],10.4 ± 0.12
5,TAAATAAAAAAACACACACACATATATATATATATA [CACACA_site2269],10.2 ± 0.36
6,AAATATAATAAAATGACACACGCATATATATATATA [CACACA_site8900],9.775 ± 0.064
7,TATTTGTAAATCGATACACACATATAGATTAATATA [CACACA_site6237],8.88 ± 0.35
8,GGAATAACCGGACACACACACACATATATATATATA [CACACA_site5874],10.39 ± 0.057
9,ATATAACTTTTAAAAGCATGCAAATATTTACTCAAT [TGCATGCA_site396],8.78 ± 0.45
10,TCATAGTCTTAATGACTACACACCTAACTATGCATG [CACACA_site1839],9 ± 0.47
11,AACATTATAAGACACACACACACATATATAAATATA [CACACA_site6622],10.2 ± 0.38
12,TAAATAAATACATACACACACATACAGATATATATA [CACACA_site5690],9.62 ± 0.26
13,AGTATACATATATATACACACACACCGATATATATA [CACACA_site8357],9.74 ± 0.23
14,CATTATAAGAGACACACACACATATATAAATATGTA [CACACA_site6621],9.63 ± 0.38
15,ATATAATATATATATAAACACACAAAAAAAATTATA [CACACA_site8434],8.97 ± 0.45
16,ATTTTAACCAATTATTGTACTTGGTTATTCTTTTTT [XGTACX_site7453],8.94 ± 0.45
17,ATTCTATTATAATACACACCCAAATATTAAAAAGAT [CACACA_site2960],8.99 ± 0.4
18,CATAAATACATACATACACACATATATATATATATA [CACACA_site2106],9.88 ± 0.085
19,TACATACATACATACACACACACATATAAATACATA [CACACA_site4626],10.1 ± 0.4
20,ACAAAAAAAATAAGCACACATATATATATATATATA [CACACA_site816],10.1 ± 0.38
21,AAGAGTTTGAAGTTTGCACACTACGTTAAAAATAAA [CACACA_site3939],8.72 ± 0.59
22,ATATGTTAAATTATTCGTACGTAAAAAAAAATGGAT [XGTACX_site3465],8.81 ± 0.37

row,Sequence,gcPBM binding intensity (ln)
1,TAAAATAAAACAAACACACACACACCGACACAAAAA [CACACA_site5993],10.1 ± 0.035
2,CATACACGCGGACACACACACACACGCATATATAAC [CACACA_site6427],10.1 ± 0.23
3,GAATAATCCAAACACACACACACACCCGAATAAATA [CACACA_site482],10.3 ± 0.45
4,AAAAAAAAAACACGCGCACACACACCCACCCACCCA [CACACA_site8689],10.365 ± 0.0071
5,CACGCATACAGACACACACACACACGGATATAAATA [CACACA_site6445],10.2 ± 0.4
6,CACATACCCATACAAACACACATTATATATATATAT [CACACA_site4965],9.56 ± 0.33
7,ATTTTTTTGGAATTCACACACAAAAAAAAAAATAAA [CACACA_site2081],8.79 ± 0.47
8,TTAATATTTTGATGTGTACACATTAAAATAGTTTTA [CACACA_site5712],8.46 ± 0.48
9,ATTTTTTTTTTTTTTTTTCATTTTTTTTTTTTTTTT [CACACA_negctrl_site1204],8.62 ± 0.54
10,TTATATTATGGACACACACACAAAAAAAAAAAAAAA [CACACA_site7744],9.32 ± 0.51
11,AAAAAAAAAAAAAACACACACACACGCAAATACATA [CACACA_site6474],10.3 ± 0.27
12,TAAAATTTATAAACTACACACATATATATAGTAATA [CACACA_site3728],8.8 ± 0.42
13,ATTATGCACAGACACACACACACACTACTAAAAAAT [CACACA_site7252],10.2 ± 0.28
14,CACCCACACCAACACACACACATATATAATATATAT [CACACA_site595],9.88 ± 0.33
15,TATATCTTAATATACACACACACATATATATATATA [CACACA_site4968],9.71 ± 0.014
16,CACAAGAAAATTCACACACACACATATATATATATA [CACACA_site3880],10.2 ± 0.14
17,ATAAGATTATACAATTGTACGTTGTTCAAGATAAGG [XGTACX_site191],8.8 ± 0.42
18,ACCTTTTGGATTATATGTACATATATATATATATAT [XGTACX_site2687],9.61 ± 0.26
19,ATGTAATGAAACATTGCACACATATAATAATATAAT [CACACA_site8402],9.31 ± 0.35
20,CATATACACGAACACACACACACACGCACAAAAAAA [CACACA_site6376],10.1 ± 0.24
21,AAAATATGTAGCTACACACACATAAACAAAATAACA [CACACA_site1007],9.41 ± 0.3
22,AAAAAAAAAAAAAACACACACACACGCATACAAAAT [CACACA_site6794],10.2 ± 0.13
